Laboratory results as given in PubChem BioAssay (EPA / NIEHS).
Activity calls are given as the source filed them. How the source made its calls: active means hit-call score of the fitted dose curve at least 0.9, where 1 is the maximum; inactive means score below 0.9.

Assays:
Settings in all cases: mRNA level, 48 h; actives raise or lower the signal
[1] = read-out: Cytochrome P450 7A1 (Homo sapiens) (UniProt P22680); assay: LTEA_HepaRG_CYP7A1: Life Technologies and Expression Analysis (LTEA) Assay for Cytochrome P450 7A1 (CYP7A1) using HepaRG (AID 2283496)
Procedure, shortened: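 HepaRG, 48 h exposure, 8-pt half-log series from 100 uM, 0.5% DMSO vehicle, duplicates. Readout: TaqMan qRT-PCR mRNA vs three housekeeping genes; bidirectional curve fit against DMSO baseline.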

[2] = read-out: Glutathione S-Transferase (GSTA2), GSTA2 (gene 2939); assay: LTEA_HepaRG_GSTA2: Life Technologies and Expression Analysis (LTEA) Assay for Glutathione S-Transferase (GSTA2) using HepaRG (AID 2283497)
Procedure, shortened: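 qRT-PCR readout of GSTA2 transcript, normalized to three housekeeping genes, fitted bidirectionally against 0.5% DMSO baseline. Differentiated HepaRG cells received compound for 48 h at 8 concentrations (top 100 uM, half-log steps).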

[3] = read-out: Glutamate-cysteine ligase catalytic (GCLC), GCLC (gene 2729); assay: LTEA_HepaRG_GCLC: Life Technologies and Expression Analysis (LTEA) Assay for Glutamate-cysteine ligase catalytic (GCLC) using HepaRG (AID 2283498)
Procedure, shortened: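 HepaRG, 48 h exposure, 8-pt half-log series from 100 uM, 0.5% DMSO vehicle; TaqMan qRT-PCR for GCLC mRNA, housekeeping-normalized; bidirectional curve fit vs DMSO baseline.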

[4] = read-out: growth arrest and DNA damage 45 (GADD45G), GADD45G (gene 10912); assay: LTEA_HepaRG_GADD45G: Life Technologies and Expression Analysis (LTEA) Assay for growth arrest and DNA damage 45 (GADD45G) using HepaRG (AID 2283499)
Procedure, shortened: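 Gain or loss of GADD45G mRNA, quantified by TaqMan qRT-PCR against three housekeeping genes, is fitted in both directions relative to 0.5% DMSO. Human HepaRG cultures receive test chemical for 48 h at up to 100 uM.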

[5] = read-out: Glutathione S-transferase M3 (GSTM3), GSTM3 (gene 2947); assay: LTEA_HepaRG_GSTM3: Life Technologies and Expression Analysis (LTEA) Assay for Glutathione S-transferase M3 (GSTM3) using HepaRG (AID 2283501)
Procedure, shortened: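 HepaRG, plated 48 h, then serum-free induction medium; test chemical 48 h, duplicate; 100 uM top, half-log x8, 0.5% DMSO. Read-out: GSTM3 mRNA (TaqMan qRT-PCR, Fluidigm array). Bidirectional fit vs DMSO.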

[6] = read-out: Heat shock 70 kDa protein 1 (HSPA1A), gene 3303; assay: LTEA_HepaRG_HSPA1A: Life Technologies and Expression Analysis (LTEA) Assay for Heat shock 70 kDa protein 1 (HSPA1A) using HepaRG (AID 2283502)
Procedure, shortened: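 HSPA1A expression measured by qRT-PCR with ACTB/GAPDH/POLR2A normalization; curves fitted in both directions relative to DMSO vehicle. Exposure: 48 h in HepaRG cells, duplicate 8-point half-log series from 100 uM, 0.5% DMSO, serum-free induction medium.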

[7] = read-out: Hypoxia-inducible factor 1-alpha (Homo sapiens) (UniProt Q16665); assay: LTEA_HepaRG_HIF1A: Life Technologies and Expression Analysis (LTEA) Assay for Hypoxia-inducible factor 1 (HIF1A) Trancription factor using HepaRG (AID 2283503)
Procedure, shortened: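 HIF1A transcript level read by qRT-PCR (ACTB, GAPDH, POLR2A normalization) after 48 h chemical exposure of HepaRG cultures. Eight half-log concentrations, top 100 uM, 0.5% DMSO vehicle, duplicates; bidirectional curve fit against DMSO baseline.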

HGF (gene 3082) = assay: LTEA_HepaRG_HGF: Life Technologies and Expression Analysis (LTEA) Assay for Hepatocyte Growth Facto (HGF) using HepaRG (AID 2283505)
Procedure, shortened: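 Read-out is HGF transcript level by qRT-PCR, normalized to three housekeeping genes, fitted bidirectionally against 0.5% DMSO vehicle. Human HepaRG cells received test chemicals for 48 h at up to 100 uM.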

[8] = read-out: Insulin Like Growth Factor 1 (IGF1), IGF1 (gene 3479); assay: LTEA_HepaRG_IGF1: Life Technologies and Expression Analysis (LTEA) Assay for Insulin Like Growth Factor 1 (IGF1) using HepaRG (AID 2283506)
Procedure, shortened: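 Expression measured by TaqMan qRT-PCR on a Fluidigm array, with three housekeeping genes for normalisation, after 48 h treatment of HepaRG cells. Top concentration 100 uM with half-log steps, 0.5% DMSO vehicle, bidirectional fit.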

[9] = read-out: Intercellular Adhesion Molecule 1 (ICAM1), ICAM1 (gene 3383); assay: LTEA_HepaRG_ICAM1: Life Technologies and Expression Analysis (LTEA) Assay for Intercellular Adhesion Molecule 1 (ICAM1) using HepaRG (AID 2283507)
Procedure, shortened: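 Readout is qRT-PCR mRNA level, normalized to three housekeeping genes and fitted bidirectionally against 0.5% DMSO vehicle. Human HepaRG cultures received compound for 48 h, top concentration 100 uM with half-log dilutions.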

[10] = read-out: Insulin-like growth factor-binding protein 1 (IGFBP1), IGFBP1 (gene 3484); assay: LTEA_HepaRG_IGFBP1: Life Technologies and Expression Analysis (LTEA) Assay for Insulin-like growth factor-binding protein 1 (IGFBP1) using HepaRG (AID 2283508)
Procedure, shortened: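 Thawed HepaRG cells are plated for 48 h, switched to serum-free induction medium, then dosed in duplicate for another 48 h (100 uM top, half-log steps). Lysates in RLT go to qRT-PCR, and gain or loss of signal is fitted relative to vehicle.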

[11] = read-out: Interleukin 6 (IL6), IL6 (gene 3569); assay: LTEA_HepaRG_IL6: Life Technologies and Expression Analysis (LTEA) Assay for Interleukin 6 (IL6) using HepaRG (AID 2283509)
Procedure, shortened: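 qRT-PCR read-out of IL6 transcript, normalized to three housekeeping genes, after 48 h chemical exposure of HepaRG cells; 8-point half-log series, top 100 uM, 0.5% DMSO vehicle. Bidirectional curve fitting against DMSO baseline.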

[12] = read-out: Interleukin 6 Receptor (IL6R), IL6R (gene 3570); assay: LTEA_HepaRG_IL6R: Life Technologies and Expression Analysis (LTEA) Assay for Interleukin 6 Receptor (IL6R) using HepaRG (AID 2283510);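 on AC50: differentiated human HepaRG liver cells in serum-free induction medium; TaqMan qRT-PCR signal normalized to ACTB GAPDH and POLR2A housekeeping genes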
Procedure, shortened: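 IL6R transcript level by qRT-PCR after 48 h chemical exposure (8-point, half-log, max 100 uM, 0.5% DMSO vehicle) of HepaRG cells in serum-free induction medium. Normalized to three housekeeping genes; curves fitted in both directions relative to DMSO.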

[13] = read-out: Potassium channel subfamily K member 1 (KCNK1), KCNK1 (gene 3775); assay: LTEA_HepaRG_KCNK1: Life Technologies and Expression Analysis (LTEA) Assay for Potassium channel subfamily K member 1 (KCNK1) using HepaRG (AID 2283511)
Procedure, shortened: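 HepaRG, 48 h exposure, 8-pt half-log series top 100 uM, 0.5% DMSO vehicle, duplicates. Readout: KCNK1 transcript by qRT-PCR (Fluidigm array), housekeeping-normalized; bidirectional curve fit relative to DMSO baseline.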

[14] = read-out: Lipase C (LIPC), LIPC (gene 3990); assay: LTEA_HepaRG_LIPC: Life Technologies and Expression Analysis (LTEA) Assay for Lipase C (LIPC) using HepaRG (AID 2283514)
Procedure, shortened: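 HepaRG, 48 h exposure, 8-pt half-log series from 100 uM in 0.5% DMSO, duplicates. Readout: LIPC mRNA by Fluidigm qRT-PCR, housekeeping-normalized (ACTB/GAPDH/POLR2A). Gain or loss fitted bidirectionally against DMSO baseline.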

[15] = read-out: Keratin 19 (KRT19), KRT19 (gene 3880); assay: LTEA_HepaRG_KRT19: Life Technologies and Expression Analysis (LTEA) Assay for Keratin 19 (KRT19) using HepaRG (AID 2283512)
Procedure, shortened: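 KRT19 transcript levels, measured by Fluidigm qRT-PCR against three housekeeping genes, are fitted for gain or loss of signal relative to DMSO. Human HepaRG cells receive test chemicals (top 100 uM, half-log steps, 0.5% DMSO) for 48 hours.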

[16] = read-out: JUN Transcription Factor, JUN (gene 3725); assay: LTEA_HepaRG_JUN: Life Technologies and Expression Analysis (LTEA) Assay for JUN Transcription Factor using HepaRG (AID 2283513)
Procedure, shortened: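 mRNA measured by TaqMan qRT-PCR after 48 h chemical exposure of HepaRG cultures; normalization to three housekeeping genes. Duplicate eight-point half-log curves from 100 uM in 0.5% DMSO; gain or loss fitted against DMSO baseline.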

[17] = read-out: Lipoprotein lipase (LPL), LPL (gene 4023); assay: LTEA_HepaRG_LPL: Life Technologies and Expression Analysis (LTEA) Assay for Lipoprotein lipase (LPL) using HepaRG (AID 2283515)
Procedure, shortened: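 HepaRG, 48 h exposure, 8-pt half-log dilutions from 100 uM, 0.5% DMSO vehicle, duplicates; qRT-PCR (Fluidigm array) of LPL mRNA vs housekeeping genes; bidirectional curve fit relative to DMSO baseline.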

[18] = read-out: 3-Hydroxy-3-Methylglutaryl-CoA Synthase 2 (HMGCS2), HMGCS2 (gene 3158); assay: LTEA_HepaRG_HMGCS2: Life Technologies and Expression Analysis (LTEA) Assay for 3-Hydroxy-3-Methylglutaryl-CoA Synthase 2 (HMGCS2) using HepaRG (AID 2283504)
Procedure, shortened: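 HepaRG, plated 48 h then switched to serum-free induction media; cmpd 8-pt, max 100 uM, 1/2-log, 0.5% DMSO, n=2, 48 h. HMGCS2 mRNA by Fluidigm TaqMan qRT-PCR, ACTB/GAPDH/POLR2A norm; bidirectional fit vs DMSO.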

Measured: AC50

Sequence of Hypoxia-inducible factor 1-alpha (Homo sapiens) (Q16665 whole entry, looked up): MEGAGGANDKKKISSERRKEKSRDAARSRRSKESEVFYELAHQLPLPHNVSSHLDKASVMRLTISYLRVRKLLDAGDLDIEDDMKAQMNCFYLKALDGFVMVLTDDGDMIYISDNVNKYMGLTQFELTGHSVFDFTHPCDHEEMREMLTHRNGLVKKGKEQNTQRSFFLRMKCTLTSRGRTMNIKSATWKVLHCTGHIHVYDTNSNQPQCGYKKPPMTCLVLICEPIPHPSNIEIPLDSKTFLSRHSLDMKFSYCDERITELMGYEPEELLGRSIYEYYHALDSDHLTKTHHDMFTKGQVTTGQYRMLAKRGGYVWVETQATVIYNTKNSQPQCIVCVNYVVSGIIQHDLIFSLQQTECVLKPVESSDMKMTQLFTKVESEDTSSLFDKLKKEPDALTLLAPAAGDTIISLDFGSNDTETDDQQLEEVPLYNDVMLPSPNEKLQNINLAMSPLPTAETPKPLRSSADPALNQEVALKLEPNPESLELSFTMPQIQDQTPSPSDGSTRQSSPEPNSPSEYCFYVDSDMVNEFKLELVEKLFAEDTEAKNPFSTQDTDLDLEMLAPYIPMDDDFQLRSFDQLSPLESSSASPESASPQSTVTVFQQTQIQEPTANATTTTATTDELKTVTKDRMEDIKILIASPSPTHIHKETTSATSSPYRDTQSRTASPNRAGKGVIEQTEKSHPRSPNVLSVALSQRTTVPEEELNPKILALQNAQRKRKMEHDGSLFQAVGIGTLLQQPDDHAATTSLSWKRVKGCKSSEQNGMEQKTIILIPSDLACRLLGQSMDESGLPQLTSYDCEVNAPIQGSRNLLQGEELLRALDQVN

CC1=NNC(=O)N(/N=C/c2cccnc2)C1
not listed: [15] | [16] | [17] | [18]
inactive: all other assays above

CSC1=N[C@@](C)(c2ccccc2)C(=O)N1Nc1ccccc1
active: [1] 38 µM | [2] 33.9 µM | [4] 13.5 µM | [5] 76.6 µM | [7] 77.1 µM | [8] 27.6 µM | [9] 34 µM | [10] 31.6 µM | [11] 33.3 µM | [12] 16.5 µM | [15] 18.7 µM | [14] 31.4 µM | [17] 26.9 µM
inactive: [3] | [6] | HGF (gene 3082) | [13] | [16]

CCc1cccc(CC)c1N(COC)C(=O)CCl
active: [10] 32.1 µM
not listed: [16]
inactive: all other assays above

C[N+]1(C)CCCCC1
not listed: [15] | [16] | [17] | [18]
inactive: all other assays above

CN(C)C(=O)Nc1cccc(C(F)(F)F)c1
active: [14] 50 µM
not listed: [16] | [17]
inactive: all other assays above

CCCCOC(=O)c1ccccc1C(=O)O
not listed: [15] | [16] | [18]
inactive: all other assays above

CCOP(=S)(OCC)Oc1ccc([N+](=O)[O-])cc1
active: [1] 1.78 µM | [12] 1.48 µM
not listed: [13] | [17] | [18]
inactive: all other assays above

COc1cccc(C(=O)NN(C(=O)c2cc(C)cc(C)c2)C(C)(C)C)c1C
active: [1] 2.88 µM | [8] 74.6 µM
not listed: [16] | [17] | [18]
inactive: all other assays above
